Screening results deposited in PubChem BioAssay by National Center for Advancing Translational Sciences (NCATS).
Shown are actives, neighbours in structure and some others; about 12% of the full set was active somewhere.
Marburg entry inh: inhibitors of Marburg virus binding or cell entry; Marburg virus pseudotyped entry inhibition, cell reporter; Potency, µM (titrated, usually from 37.8 µM), hits mostly inhibitors; hit rate 1.8% among 300,000; calls by dose curve; tested in HEK293 cells
LASV entry inh: blocks Lassa virus binding to or entry into cells. Lassa virus pseudotype entry inhibition, cell reporter. Potency, µM (top dose mostly 37.9 µM), usual class: inhibitors. hit rate 1.2% among 300,000; calls by dose curve; tested in HEK293 cells; note: nearly all actives have a fitted effect of over 50% in size
CHX counter: affects cycloheximide protein synthesis inhibition readout, counter-screen | cell reporter, cycloheximide protein synthesis inhibition counterscreen | max response, % | hit rate 12% among 300,000; in the data active = max response mostly above about 13%, no sharp cut-off; inactive = mostly below about 14%; note: read at 38.3 µM for the half of the compounds with a filed dose
Shiga inhibitor: inhibitors of Shiga toxin in Vero cells | Vero cells, Shiga toxin protein synthesis inhibition reporter | inhibition, % at 38.7 µM | hit rate 9.2% among 290,000 | AID 2315; in the data active = inhibition mostly above about 28%, no sharp cut-off; inactive = mostly below about 43%
Numbers stand for hits; – = inactive; ? = inconclusive; · = not tested or not shown; + = active, no number.

SMILES	Marburg entry inh	LASV entry inh	CHX counter	Shiga inhibitor
O=C(Nc1ccc(Br)cc1)c1cc(-c2cccs2)on1	?	–	22	114
C=CCOc1c(CNc2ccc(C(=O)O)cc2)cccc1OCC	–	–	31	36
CCC(C)c1ccc(NC(=S)NCc2ccccc2OC)cc1 (centres undefined)	?	?	–	–
COc1cc(NC(=O)Nc2ccc3c(c2)OCO3)cc(OC)c1OC	–	–	–	–
CC(=O)c1ccc(OCc2cc(C(=O)NC3CCCCC3)no2)cc1	?	?	31	76
O=C(Cc1c(F)cccc1Cl)OCN1C(=O)c2ccccc2C1=O	–	–	–	–
CN1C(=O)[C@]23CC4=CC=C[C@H](O)[C@H]4N2C(=O)[C@@]1(CO)SS3	·	·	–	–
CCOC(=O)c1c(NC(=O)CSc2c[nH]c3ccccc23)sc2c1CCCC2	13µM	?	–	–
CCCCSc1ccc2nc(-c3ccc(C#N)cc3)cn2c1	–	?	58.0	–
O=C(NN=C(Cc1ccccc1)Cc1ccccc1)c1ccc(F)cc1	–	–	36	77
O=c1[nH]c(N/N=C/c2ccccc2)nc2ccccc12	?	?	43	72
Cc1ccc(-c2cc(C(=O)N3CCOCC3)no2)cc1	2µM	·	–	–
COc1ccc(Cc2nnc(N/N=C(\C)c3ccccc3)[nH]c2=O)cc1OC	·	·	–	–
NC(=O)c1sc2nccc(Nc3ccccc3)c2c1N	?	–	15.0	–
COc1ccc(C2Nc3ccccc3C(=O)N2Cc2ccco2)cc1COc1ccc([N+](=O)[O-])cc1 (centres undefined)	?	?	–	–
C=CCn1c(C)cc(C(=O)CSc2nnc(NCc3ccccc3)s2)c1C	?	?	46.4	–
O=C(NCC1CCCO1)c1c(O)c2c([nH]c1=O)CCCC2 (centres undefined)	–	?	13	–
Cc1ccc(S(=O)(=O)N2CCCOC2CNC(=O)C(=O)NC2CCCCC2)cc1 (centres undefined)	–	–	–	–
Cc1nc(SCC(=O)c2cccs2)c2oc3ccccc3c2n1	–	?	56	136
CCOC(=O)c1c(-c2ccccc2)csc1NC(=O)c1cc(-c2ccc(F)cc2)on1	–	–	·	·
Oc1ccc(Cl)cc1-c1cc(-c2ccccc2)n[nH]1	·	·	18	–
COc1ccccc1CNC(=O)CCCn1c(=O)c2ccccc2n(CC(=O)Nc2c(C)cc(C)cc2C)c1=O	–	–	·	·
c1ccc(COc2ccc(OCCCCN3CCCCC3)cc2)cc1	?	–	55.2	69.9
CCOC(=O)CCc1cc(F)c(S(=O)(=O)N2CCN(S(=O)(=O)c3ccc4c(c3)OCCO4)CC2)cc1F	·	·	–	–
O=C(CN1CCN(c2ccccc2)CC1)Nc1ccccc1Sc1ccccc1	4.47µM	?	–	–
SMILES	Marburg entry inh	LASV entry inh	CHX counter	Shiga inhibitor
COc1ccc(Nc2nnc(SCC(=O)N3CCCC3)s2)cc1	–	–	–	–
O=C(Nc1cccc(NC(=O)c2sc3ccccc3c2Cl)c1)c1ccco1	?	–	40	69
Clc1ccc(CN2CCN(c3ncnc4scc(-c5cccs5)c34)CC2)cc1	?	?	–	–
Cc1ccc(-c2cc(NC(=O)CCl)n(-c3ccccc3)n2)cc1	–	–	53	–
COc1cccc(/C=N/NC(=O)C(C)n2nc(C)c([N+](=O)[O-])c2C)c1O (centres undefined)	?	?	34.8	–
COc1ccc(/C=N/NC(=O)CCn2nnc3ccccc32)cc1	·	·	20	53
COc1cccc(-n2c(C)c(C(C)=O)c(C(C)=O)c2C)c1	–	–	–	–
Cc1cc(C(=O)NN=C2CCCCCC2)c(C)o1	·	·	24.9	52.3
COc1cc(/C=C2/C(=N)N3C=CSC3=NC2=O)ccc1OCCCOc1c(C)cccc1C	–	–	–	–
N#Cc1ccc(N2Cc3ccccc3C2=NC(=O)c2cccnc2Cl)cc1	–	?	25.0	+
Cc1ccc(CNC(=O)c2ccc(CN3CC(=O)N4CCCCC4C3=O)cc2)cc1 (centres undefined)	·	–	·	·
CC(Sc1ccccc1)C(=O)NCCc1ccccc1 (centres undefined)	·	·	24	32
Cc1nn(-c2ccccc2)c2[nH]c(=O)c(CNc3ccc4c(c3)OCCO4)cc12	–	?	41.7	112.8
COc1ccc2c(c1)CC/C2=N\NC(=O)c1ccccc1	?	–	63.8	75.4
CC(C)CC(=O)NC(=S)Nc1ccccc1F	–	–	–	–
Cn1ccc(C(=O)N/N=C/c2cccnc2)n1	–	–	18	45
O=C(/C=C/c1ccc2c(c1)OCO2)NCCSCc1cccc(Cl)c1	?	?	21	–
CCC(c1nnc(SCC(=O)Nc2ccc(Cl)cc2C(F)(F)F)n1C1CCCCC1)N(C)C (centres undefined)	?	12.6µM	–	–
C=CCN(CC=C)C(=O)c1ccc2nc(Cc3ccc(OC)c(OC)c3)oc2c1	?	?	17.1	–
COc1ccc2cc(C(=O)Nc3ccccc3)sc(=O)c2c1OC	–	–	43	34
O=C(NCc1cccnc1)c1ccc(-c2ccc(Cl)cc2)o1	·	·	–	–
COc1ccc(S(=O)(=O)NCC(=O)O)cc1C(=O)NC1CCCCC1	–	–	–	–
Cc1ccccc1Cn1cc(NC(=O)c2nc3ncccn3n2)cn1	–	?	–	–
Cc1ccc(S(=O)(=O)n2c(N)nc3ccccc32)cc1	–	–	–	·
COC(=O)c1ccc(C(=O)OC)c(NC(=O)CN2CCN(c3ccccc3)CC2)c1	9.2µM	?	–	–
SMILES	Marburg entry inh	LASV entry inh	CHX counter	Shiga inhibitor
Cc1cccc(Cn2c(COc3ccc(Cl)cc3)nc3ccccc32)c1	–	–	·	·
O=C(C1=C(O)C(=O)N(c2ncccn2)[C@@H]1c1cccc(Cl)c1)c1ccco1	–	·	·	·
CCCc1ccc2oc(C(=O)N(C)Cc3ccn[nH]3)c(C)c2c1	–	?	48	65
Cc1csc(NC(=O)C2CCCC2)n1	–	–	27.8	–
CC1CCc2c(sc3nnn(CC(=O)Nc4c(C(C)C)cccc4C(C)C)c(=O)c23)C1 (centres undefined)	–	–	·	·
COc1ccc(Nc2ncnc3ccccc23)cc1	–	–	29.7	71.2
Cc1ccc(-c2nc(N3CCN(C)CC3)c3ccccc3n2)cc1	·	·	12	–
Cc1ccc(-c2cc(NC(=O)c3ccccc3[N+](=O)[O-])n[nH]2)cc1	·	·	13.2	68.0
COc1ccc(CCNc2cc(N3CCN(C(=O)c4ccc(C)cc4)CC3)ccc2[N+](=O)[O-])cc1OC	–	–	–	–
O=C(c1cccc(NS(=O)(=O)c2ccc(F)c(F)c2)c1)N1CCCCC1	–	?	·	·
c1ccc(-c2csc(Nc3cccnc3)n2)nc1	–	–	35.3	44.0
CC(=O)/C(C#N)=C1\NC(=O)C(Cc2ccc(C)c(Cl)c2)S1 (centres undefined)	?	?	16	–
CCCC(C(=O)NC1CCCC1)N(Cc1ccccc1Cl)C(=O)c1snc(C(N)=O)c1N (centres undefined)	10µM	–	–	–
CCOC(=O)c1c(C)n(Cc2ccc3c(c2)OCO3)c2ccc(O)cc12	–	–	30.2	–
CC[C@H]1[C@@H]2C=C[C@@H]3[C@H]4C/C=C\C(=O)NCCC[C@@H]5NC(=O)C(=C5O)C(=O)CC[C@@H]4C[C@@H]3[C@H]2C[C@H]1C	·	·	–	–
c1ccc(CCSc2ncnc3nc[nH]c23)cc1	?	–	29.2	38.9
CCCOc1ccc(-c2nnc(-c3ccco3)o2)cc1	?	8.2µM	51.3	–
Clc1cccc(OCc2nnc(-c3ccccc3Br)o2)c1	–	–	38.4	86.4
CCOC(=O)c1c(C)nc(C)c(C(=O)OCC)c1-c1cccc(N)c1	?	?	–	–
O=C1C(=O)N(CC2CCCO2)C(c2ccco2)/C1=C(/O)c1ccc(F)cc1 (centres undefined)	–	–	–	–
